Reference: PubChem BioAssay AID894 (National Center for Advancing Translational Sciences (NCATS), 2007)
Several values for one entry are separate records, joined by “and”; a condition that tells them apart may be missing. Identical values can stand only once. About 6,500 (4.3%) of roughly 150,000 compounds were called active. Another 12% or so got no clear call; they are omitted. This excerpt belongs to a sample that is enriched for actives. Values without a mark were called inactive. The call rests on the fitted dose curve; in most records, active means well fitted inhibition curve with a large enough effect (not every such curve was filed as active); inconclusive means small, poorly fitted or top-dose-only effect, or another doubt; inactive means no such curve, though single readings can be large or run the other way.
On the % scale 0 is the no-effect control and ±100 the full control effect; potency means the concentration at half of the fitted maximal effect.

The molecules below were run against 15-hydroxyprostaglandin dehydrogenase [NAD(+)] (Homo sapiens) (UniProt P15428) (assay: qHTS Assay for Inhibitors of HPGD (15-Hydroxyprostaglandin Dehydrogenase)). Settings: purified HPGD, NADH fluorescence kinetic, PGE2 substrate; activity change, negative = inhibition: active compounds read low.
15-hydroxyprostaglandin dehydrogenase [NAD(+)] (Homo sapiens), sequence (P15428 whole entry, looked up): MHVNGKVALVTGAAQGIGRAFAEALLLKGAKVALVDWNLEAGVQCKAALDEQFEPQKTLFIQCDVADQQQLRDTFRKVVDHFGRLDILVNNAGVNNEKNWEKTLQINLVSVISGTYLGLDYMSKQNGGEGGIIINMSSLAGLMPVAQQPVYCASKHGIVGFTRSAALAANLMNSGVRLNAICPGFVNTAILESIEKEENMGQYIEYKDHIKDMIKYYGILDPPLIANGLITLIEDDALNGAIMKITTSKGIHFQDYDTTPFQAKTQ
Outline: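 20 nM HPGD preincubated 15 min at room temperature with compound in 50 mM Tris-HCl pH 8, 0.01% Tween 20. Started with 1 mM NAD+ and 30 uM prostaglandin E2; NADH fluorescence (360/450 nm) read 5 times over 30-s intervals, last minus first.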
`O=C(c1cccs1)N1CCN(C(=O)N2CCOCC2)CC1` was tested, and the activity change, negative = inhibition was 2.42%.
For `CCn1c(COc2ccc(OC)cc2)nnc1SCC(=O)Nc1cc(OC)ccc1OC`, the activity change, negative = inhibition was 1.56%.
For `CCOc1ccc(C(=O)NC(C(=O)NCc2ccccn2)C(C)C)cc1` (stereo not given), the activity change, negative = inhibition was -8.11%.
`Cc1ccccc1OCC(=O)Nc1nc(C)c(C(=O)N(C)C)s1` gave an activity change, negative = inhibition of -1.51%.
In the case of `CC(C)c1ccc(Nc2ncccc2C#N)cc1`, the Potency is reported as 25.1 µM (active).
With `CN(CC(=O)NC1CCCCC1)S(=O)(=O)c1ccc(Br)s1` the activity change, negative = inhibition was -1.92%.
`COc1ccc(-c2nn(-c3ccccc3)cc2/C=N/Nc2ccccn2)cc1OC` was tested, and the activity change, negative = inhibition was -26.3%.
Work on `CCOc1cccc(NC(=O)C2CCCN(S(=O)(=O)c3ccc(OC)cc3)C2)c1` (stereo not given) yielded an activity change, negative = inhibition of -17%.
For `O=C(Nc1cc(=O)[nH]c2ncnn12)c1ccccc1Cl`, the Potency was 22.4 µM (active).
For `CCCCn1c(O)c(N=NC(=O)Cn2c(C(F)(F)F)nc3ccccc32)c2ccccc21`, the activity change, negative = inhibition was -5.51%.
`CCN(C(=O)COC(=O)c1cc(NS(=O)(=O)c2ccc(Cl)c([N+](=O)[O-])c2)ccc1O)C1CCCCC1` showed an activity change, negative = inhibition of -7.74%.
In the case of `CCOc1ncccc1C(=O)N(CC)CC(=O)Nc1ccc(NC(C)=O)cc1`, the activity change, negative = inhibition is reported as -1.26%.
In the case of `Cc1cccc(N2C(=O)SC(SC(=Nc3ccccc3)Nc3ccccc3)C2=O)c1` (stereo not given), the Potency is reported as 14.1 µM (active).
For `c1ccc2c(c1)CSc1sccc1C2=C1CCNCC1`, the activity change, negative = inhibition was -1.18%.
`c1ccc2[nH]c(-c3nc4ccccc4[nH]3)nc2c1` gave an activity change, negative = inhibition of -25.9%.
Molecule `CCc1cccc(CC)c1NC(=S)NCc1ccc2[nH]c(C)cc2c1` has an activity change, negative = inhibition of -1.27%.
For `CCCCOC(=O)Cn1c(=N)n(CCN(CC)CC)c2ccccc21`, the activity change, negative = inhibition was -7.8%.
In the case of `CCC(C)(C)c1ccc(Oc2ccc(NC(=O)COC(=O)C3=COCCO3)cc2)cc1`, the Potency is reported as 14.1 µM (active).
Molecule `CCOC(=O)C1=C(C)Nc2sc(C(=O)c3ccc(Br)cc3)c(N)c2C1c1ccc(C(=O)OC)cc1` (stereo not given) has an activity change, negative = inhibition of -7.23%.
Work on `O=C1c2ccccc2C(O)N1Cc1ccccc1` (stereo not given) yielded an activity change, negative = inhibition of -28.7%.
With `O=C(NCc1ccco1)c1sc2cccc(F)c2c1Cl` the Potency was 3.98 µM (active).
For `CC(C)CNC(=O)COC(=O)/C=C/c1ccccc1[N+](=O)[O-]`, the Potency was 28.2 µM (active).
For `Cc1c(Cl)c([N+](=O)[O-])nn1CCCC(=O)NC(C)c1ccccc1` (stereo not given), the activity change, negative = inhibition was -2.71%.
In the case of `CCCc1cc(=O)[nH]c(SCC(=O)N2CCN(S(=O)(=O)c3ccc(C)cc3C)CC2)n1`, the activity change, negative = inhibition is reported as -0.796%.
`CCOCC(=O)Nc1cc(OC)c(Cl)cc1OC` gave an activity change, negative = inhibition of -3.42%.
In the case of `CCCCCCCC1=Cc2ccc(F)cc2C(C(C(=O)OC)C(=O)OC)N1C(=O)OC` (stereo not given), the activity change, negative = inhibition is reported as -2.63% and -13.1%.
`CC(C)(C)C(=O)N1CCC[C@@]1(CO)C(=O)O` showed an activity change, negative = inhibition of -2.24%.
In the case of `CCCc1[nH]nc2c1C(C1CC=CCC1)C(C#N)=C(N)O2` (stereo not given), the activity change, negative = inhibition is reported as -1.94%.
In the case of `CCOc1ccc(S(=O)(=O)N(CC(=O)NCC(F)(F)F)Cc2ccco2)cc1`, the activity change, negative = inhibition is reported as -11.9%.
With `C=CCNC(=O)c1csc(-c2ccccc2)n1` the Potency was 15.8 µM (active).
`COc1ccc2c(c1)O[C@@H](c1ccc3c(c1)OCO3)[C@H](OC(=O)NCCc1ccc(OC)c(OC)c1)C2=O` gave an activity change, negative = inhibition of -3.81%.
Molecule `O=C(NNc1ccccn1)c1ccc(Cl)nc1` has an activity change, negative = inhibition of -23%.
Work on `Nc1ccc(Oc2ccc(Cl)cc2)cc1` yielded an activity change, negative = inhibition of -8.65%.
For `Cc1cc(SCC(=O)c2ccccc2)nc(SCC(=O)c2ccccc2)n1`, the Potency was 28.2 µM (active).
`O=C(COC(=O)Cc1ccc(Br)cc1)Nc1c(F)c(F)c(F)c(F)c1F` showed an activity change, negative = inhibition of -9.95%.
`CCCC/S(C)=N/S(=O)(=O)c1ccc(C)cc1` (stereo not given) showed an activity change, negative = inhibition of 1.3%.
In the case of `Cc1nn(C)cc1/C=C1\CCC/C(=C\c2cn(C)nc2C)C1=O`, the activity change, negative = inhibition is reported as -27.5%.
`Cc1cc(C)nc(SCc2ccccc2C#N)n1` showed an activity change, negative = inhibition of -12.7%.
`O=C(O)c1ccc(N=NN2CCOCC2)cc1` showed an activity change, negative = inhibition of -13.6%.
In the case of `CN(C)C(CNC(=O)c1ccc(S(=O)(=O)NCc2ccco2)cc1)c1ccccc1` (stereo not given), the activity change, negative = inhibition is reported as -10.1%.
`Cc1cccc(C(=O)N2CCCN(C(=O)c3cccc(C)c3)CC2)c1` was tested, and the activity change, negative = inhibition was 4.89%.
`C[C@H]1Cc2c(COc3ccccc3)nc3c(c2CO1)CN(C(=O)Nc1cccc(C#N)c1)CC3` gave an activity change, negative = inhibition of 0.277%.
Work on `CCOC(=O)c1cc2n(c1C)-c1ccccc1C2=O` yielded an activity change, negative = inhibition of -17.5%.
With `CNC(=O)/C(C#N)=C/c1c(F)cccc1Cl` the activity change, negative = inhibition was -9.42%.
`O=C(NCc1ccccn1)c1cc(-c2ccccc2Cl)on1` was tested, and the Potency was 14.1 µM (active).
`COc1ccc(Nc2cc(C)nc(-n3nc(C)cc3C)n2)cc1` showed an activity change, negative = inhibition of -0.842%.
In the case of `Cc1ccc(S(=O)(=O)N2CCCC2C(=O)OCc2nc3sc(C)c(C)c3c(=O)[nH]2)cc1` (stereo not given), the activity change, negative = inhibition is reported as -20.7%.
`O=C(CSc1ncnc2scc(-c3ccccc3)c12)NCc1ccc2c(c1)OCO2` showed an activity change, negative = inhibition of -13.5%.
`COc1ccc(C)cc1NC(=O)C(Sc1ccccc1)c1ccccc1` (stereo not given) gave an activity change, negative = inhibition of -3.19%.
`O=C(NCCc1ccccc1)c1ccc(OCCOc2ccccc2)cc1` was tested, and the activity change, negative = inhibition was -14.9%.
